# According to ChEMBL document CHEMBL3988442, “University of Dundee, Small-Polar-MMV Screening Library” (2021):
# For some assays here: Results with a measured potency or affinity are listed apart.
# Tests used:
# Parameters in all cases: scale not given: direction of the effect not stated beside the values
# [1] = molecular target: Protein translocase subunit SecA (Escherichia coli (strain K12)) (UniProt P10408); assay: Assay to Identify E. coli SecA ATPase Inhibitors; assay type: functional; details: 30 µM
# Chain of Protein translocase subunit SecA (Escherichia coli (strain K12)) (P10408 whole entry): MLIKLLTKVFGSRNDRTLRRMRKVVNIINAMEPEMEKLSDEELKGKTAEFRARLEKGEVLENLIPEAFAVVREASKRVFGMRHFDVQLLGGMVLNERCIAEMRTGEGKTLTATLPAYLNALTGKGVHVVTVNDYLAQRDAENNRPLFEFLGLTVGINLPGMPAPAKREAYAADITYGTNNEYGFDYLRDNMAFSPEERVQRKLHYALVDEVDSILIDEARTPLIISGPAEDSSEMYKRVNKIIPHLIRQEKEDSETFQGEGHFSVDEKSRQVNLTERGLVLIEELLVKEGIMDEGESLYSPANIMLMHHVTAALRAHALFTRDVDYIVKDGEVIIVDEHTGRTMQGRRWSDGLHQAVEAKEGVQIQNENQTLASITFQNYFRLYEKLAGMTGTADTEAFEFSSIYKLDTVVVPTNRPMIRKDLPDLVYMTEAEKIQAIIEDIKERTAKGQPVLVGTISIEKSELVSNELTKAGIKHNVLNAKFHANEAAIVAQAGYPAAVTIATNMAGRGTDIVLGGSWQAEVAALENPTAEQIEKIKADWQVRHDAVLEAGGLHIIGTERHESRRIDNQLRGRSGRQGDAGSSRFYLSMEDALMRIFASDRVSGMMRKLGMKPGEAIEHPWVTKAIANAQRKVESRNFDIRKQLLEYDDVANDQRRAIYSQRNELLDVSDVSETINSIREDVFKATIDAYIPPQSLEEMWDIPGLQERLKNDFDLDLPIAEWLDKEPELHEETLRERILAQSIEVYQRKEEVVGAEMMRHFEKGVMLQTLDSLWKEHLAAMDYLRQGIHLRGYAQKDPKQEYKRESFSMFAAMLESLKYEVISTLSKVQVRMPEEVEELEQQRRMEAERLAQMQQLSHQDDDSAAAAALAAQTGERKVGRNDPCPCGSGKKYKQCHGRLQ
# [2] = molecular target: T1, Ubiquitin-activating enzyme e1, putative (Leishmania donovani (strain BPK282A1)) (UniProt E9BSI1); assay: Leishmania donovani Ubiquitin Activating Enzyme (LdE1); assay type: functional; details: 30 µM
# T1 sequence (whole entry): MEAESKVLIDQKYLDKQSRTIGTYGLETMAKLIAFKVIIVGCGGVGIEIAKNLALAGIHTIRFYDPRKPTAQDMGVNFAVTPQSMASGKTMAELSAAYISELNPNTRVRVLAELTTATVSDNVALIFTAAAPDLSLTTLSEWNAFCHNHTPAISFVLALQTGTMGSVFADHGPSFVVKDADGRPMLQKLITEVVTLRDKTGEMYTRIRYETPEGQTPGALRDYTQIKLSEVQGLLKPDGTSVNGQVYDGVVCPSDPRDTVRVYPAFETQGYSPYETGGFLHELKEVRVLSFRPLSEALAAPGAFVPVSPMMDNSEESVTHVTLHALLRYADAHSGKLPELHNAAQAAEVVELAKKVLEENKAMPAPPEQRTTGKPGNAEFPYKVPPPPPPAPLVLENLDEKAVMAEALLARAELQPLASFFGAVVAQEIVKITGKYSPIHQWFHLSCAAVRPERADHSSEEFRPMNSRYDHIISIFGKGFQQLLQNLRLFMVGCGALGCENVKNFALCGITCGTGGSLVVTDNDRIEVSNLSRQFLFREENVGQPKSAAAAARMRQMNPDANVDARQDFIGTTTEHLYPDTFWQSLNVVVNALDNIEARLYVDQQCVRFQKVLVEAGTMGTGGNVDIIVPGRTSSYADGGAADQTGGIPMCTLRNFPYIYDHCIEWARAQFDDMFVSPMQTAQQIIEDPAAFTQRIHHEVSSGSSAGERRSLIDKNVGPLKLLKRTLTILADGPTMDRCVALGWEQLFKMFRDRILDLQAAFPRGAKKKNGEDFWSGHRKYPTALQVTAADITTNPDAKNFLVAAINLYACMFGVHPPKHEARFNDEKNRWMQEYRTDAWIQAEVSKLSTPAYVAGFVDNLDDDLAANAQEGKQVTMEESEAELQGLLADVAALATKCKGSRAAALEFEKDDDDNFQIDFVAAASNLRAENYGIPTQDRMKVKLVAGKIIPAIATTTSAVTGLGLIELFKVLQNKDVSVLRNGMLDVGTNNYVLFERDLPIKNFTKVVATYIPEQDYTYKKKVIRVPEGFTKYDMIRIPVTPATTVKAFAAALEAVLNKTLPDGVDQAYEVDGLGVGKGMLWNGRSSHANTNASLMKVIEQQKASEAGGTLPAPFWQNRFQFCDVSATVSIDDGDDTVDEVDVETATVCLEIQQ
# [3] = molecular target: AMP-activated protein kinase, AMPK (Homo sapiens) (UniProt P54646+O43741+P54619+Q9UGJ0+Q9Y478+Q13131+Q9UGI9); assay: AMP-dependent Kinase enzyme assay. An in vitro enzyme assay that detects ADP turnover that is directly proportional to AMPK activity. This uses naive AMPK that is activated during the assay with MK-8722; assay type: functional; details: 30 µM
# [4] = molecular target: Sialic acid-binding Ig-like lectin 9 (Homo sapiens) (UniProt Q9Y336); assay: Hs-Siglec9 ALPHAscreen SOP 20170721; details: 10 µM
# Chain of Sialic acid-binding Ig-like lectin 9 (Homo sapiens) (Q9Y336 whole entry): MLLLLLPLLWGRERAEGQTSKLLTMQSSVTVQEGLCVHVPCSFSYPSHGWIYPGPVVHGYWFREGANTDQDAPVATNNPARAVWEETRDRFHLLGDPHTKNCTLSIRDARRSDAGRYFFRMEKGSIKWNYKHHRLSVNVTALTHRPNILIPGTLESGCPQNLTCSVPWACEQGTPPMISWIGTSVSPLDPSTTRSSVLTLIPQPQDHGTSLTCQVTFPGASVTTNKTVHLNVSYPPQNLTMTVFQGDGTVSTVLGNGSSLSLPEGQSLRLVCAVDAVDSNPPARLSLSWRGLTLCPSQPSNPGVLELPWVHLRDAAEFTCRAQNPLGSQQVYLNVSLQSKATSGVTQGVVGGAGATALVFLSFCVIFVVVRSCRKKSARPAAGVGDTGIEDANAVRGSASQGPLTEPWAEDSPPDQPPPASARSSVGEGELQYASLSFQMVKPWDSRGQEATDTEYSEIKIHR
# Trypanosoma cruzi = assay: Trypanosoma cruzi phosphomannomutase and mannose-1-phosphate guanylyltransferase assay; assay type: functional; details: 10 µM
# [5] = molecular target: T2, Arginase-2, mitochondrial (Homo sapiens) (UniProt P78540); assay: in vitro enzyme assay to detect the production of urea directly proportional to the activity of Arginase II; assay type: functional; details: 33.3 µM; further: in the data most compounds retested in dose-response had high values
# T2 sequence (whole entry): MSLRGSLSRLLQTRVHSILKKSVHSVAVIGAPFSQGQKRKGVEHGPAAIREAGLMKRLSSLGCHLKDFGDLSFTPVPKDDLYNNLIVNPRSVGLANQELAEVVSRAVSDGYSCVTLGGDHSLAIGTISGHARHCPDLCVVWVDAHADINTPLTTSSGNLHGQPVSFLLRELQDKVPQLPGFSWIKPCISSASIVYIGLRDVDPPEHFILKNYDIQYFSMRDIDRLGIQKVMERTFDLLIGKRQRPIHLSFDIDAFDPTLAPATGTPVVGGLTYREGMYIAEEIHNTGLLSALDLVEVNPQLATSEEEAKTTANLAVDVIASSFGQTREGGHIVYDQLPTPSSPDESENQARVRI
# [6] = molecular target: T3, Proteasome subunit beta (Trypanosoma cruzi) (UniProt O96673); assay: Trypanosoma cruzi proteasome chymotrypsin-like activity (TcProtChymo) assay.; further: in the data most compounds retested in dose-response had high values; assay type: functional; details: 9.37 µM
# T3 sequence (whole entry): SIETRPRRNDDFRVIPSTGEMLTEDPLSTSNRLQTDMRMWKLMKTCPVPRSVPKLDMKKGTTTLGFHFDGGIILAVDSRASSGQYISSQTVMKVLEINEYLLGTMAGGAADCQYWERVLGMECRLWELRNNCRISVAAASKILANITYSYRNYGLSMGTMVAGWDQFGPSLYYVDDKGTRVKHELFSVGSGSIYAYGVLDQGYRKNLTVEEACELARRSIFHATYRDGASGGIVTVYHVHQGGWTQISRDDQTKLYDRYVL
# Homo sapiens = species: Homo sapiens; assay: To identify inhibition of the IFN signalling (Jak-Stat) pathway via expression of an eGFP reporter gene under the control of an IFN-stimulated response element (ISRE) containing MxA promoter.; assay type: functional; details: 30 µM
# [7] = molecular target: T4, Tyrosyl-tRNA synthetase, putative (Trypanosoma cruzi (strain CL Brener)) (UniProt Q4DSP6); assay: Trypanosoma cruzi tyrosyl tRNA synthetase (TcYRS) _High Tyrosine SOP; assay type: functional; details: 30 µM; further: in the data most compounds retested in dose-response had high values
# T4 sequence (whole entry): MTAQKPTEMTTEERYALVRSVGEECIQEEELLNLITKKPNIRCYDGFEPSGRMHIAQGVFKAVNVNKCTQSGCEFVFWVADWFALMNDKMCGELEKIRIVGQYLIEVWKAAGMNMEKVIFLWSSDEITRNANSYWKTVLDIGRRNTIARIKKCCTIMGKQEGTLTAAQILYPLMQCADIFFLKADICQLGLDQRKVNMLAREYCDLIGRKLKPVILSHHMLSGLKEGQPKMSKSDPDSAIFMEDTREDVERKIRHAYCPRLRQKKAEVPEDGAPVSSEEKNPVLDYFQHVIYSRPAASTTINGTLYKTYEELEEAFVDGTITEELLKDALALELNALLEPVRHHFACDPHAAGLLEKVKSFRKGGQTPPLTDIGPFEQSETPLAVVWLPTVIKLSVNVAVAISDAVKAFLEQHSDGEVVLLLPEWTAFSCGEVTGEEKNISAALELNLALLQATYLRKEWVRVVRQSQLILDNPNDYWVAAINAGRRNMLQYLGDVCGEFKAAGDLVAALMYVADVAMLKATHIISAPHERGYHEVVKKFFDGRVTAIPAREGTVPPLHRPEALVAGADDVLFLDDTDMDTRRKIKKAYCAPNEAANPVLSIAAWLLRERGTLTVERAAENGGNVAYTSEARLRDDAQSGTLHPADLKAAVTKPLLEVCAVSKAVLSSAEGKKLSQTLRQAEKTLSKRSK
# [8] = molecular target: T4, Tyrosyl-tRNA synthetase, putative (Trypanosoma cruzi (strain CL Brener)); assay: Trypanosoma cruzi tyrosyl tRNA synthetase (TcYRS) SOP; assay type: functional; details: 30 µM
# [9] = molecular target: Chromo domain-containing protein 1 (Saccharomyces cerevisiae (strain ATCC 204508 / S288c) (Baker's yeast)) (UniProt P32657); assay: ScCHD-1 Enzyme Inhibition Assay; assay type: functional; details: 30 µM; further: in the data most compounds retested in dose-response had high values
# Chain of Chromo domain-containing protein 1 (Saccharomyces cerevisiae (strain ATCC 204508 / S288c) (Baker's yeast)) (P32657 whole entry, the tested form may be a part): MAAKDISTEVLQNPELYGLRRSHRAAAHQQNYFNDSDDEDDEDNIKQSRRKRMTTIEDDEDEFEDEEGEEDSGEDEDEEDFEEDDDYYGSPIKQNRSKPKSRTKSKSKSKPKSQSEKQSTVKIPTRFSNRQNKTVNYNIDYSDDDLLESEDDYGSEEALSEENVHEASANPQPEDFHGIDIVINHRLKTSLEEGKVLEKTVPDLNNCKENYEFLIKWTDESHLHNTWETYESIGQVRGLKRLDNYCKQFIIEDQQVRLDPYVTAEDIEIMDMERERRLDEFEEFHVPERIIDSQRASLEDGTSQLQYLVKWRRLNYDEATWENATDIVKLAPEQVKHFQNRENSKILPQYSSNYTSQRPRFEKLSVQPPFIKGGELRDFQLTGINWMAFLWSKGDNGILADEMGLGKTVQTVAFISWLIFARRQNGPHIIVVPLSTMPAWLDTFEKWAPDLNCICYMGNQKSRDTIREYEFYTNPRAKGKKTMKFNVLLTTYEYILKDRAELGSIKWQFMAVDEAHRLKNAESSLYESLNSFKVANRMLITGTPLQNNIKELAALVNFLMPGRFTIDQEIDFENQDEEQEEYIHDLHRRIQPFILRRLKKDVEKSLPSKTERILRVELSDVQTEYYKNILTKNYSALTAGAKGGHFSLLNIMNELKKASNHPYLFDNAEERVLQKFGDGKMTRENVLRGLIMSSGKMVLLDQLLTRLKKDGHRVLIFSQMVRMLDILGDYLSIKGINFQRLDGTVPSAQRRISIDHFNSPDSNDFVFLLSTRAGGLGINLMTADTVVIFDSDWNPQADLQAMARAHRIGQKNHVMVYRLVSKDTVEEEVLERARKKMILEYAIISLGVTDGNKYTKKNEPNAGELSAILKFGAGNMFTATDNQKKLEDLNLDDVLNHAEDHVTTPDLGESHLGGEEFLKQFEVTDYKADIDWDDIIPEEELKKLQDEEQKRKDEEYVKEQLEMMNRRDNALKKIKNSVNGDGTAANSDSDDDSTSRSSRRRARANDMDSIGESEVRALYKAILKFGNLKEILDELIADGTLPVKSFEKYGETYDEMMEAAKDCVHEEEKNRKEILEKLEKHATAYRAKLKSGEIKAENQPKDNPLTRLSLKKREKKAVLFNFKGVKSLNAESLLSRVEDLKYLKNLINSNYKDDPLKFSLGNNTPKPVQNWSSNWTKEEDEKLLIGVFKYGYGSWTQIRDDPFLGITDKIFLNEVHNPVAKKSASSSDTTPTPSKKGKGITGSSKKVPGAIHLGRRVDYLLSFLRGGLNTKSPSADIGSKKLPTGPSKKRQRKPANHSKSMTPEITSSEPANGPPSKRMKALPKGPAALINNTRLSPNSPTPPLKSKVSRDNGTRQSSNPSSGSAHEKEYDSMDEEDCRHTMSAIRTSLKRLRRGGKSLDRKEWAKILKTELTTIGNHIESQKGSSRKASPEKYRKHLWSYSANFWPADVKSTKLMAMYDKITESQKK
Structure (SMILES),Percent Effect [1],Percent Effect [2],Percent Effect [3],Percent Effect [4],Percent Effect (Trypanosoma cruzi),Percent Effect [5],Percent Effect [6],Percent Effect (Homo sapiens),Percent Effect [7],Percent Effect [8],Percent Effect [9]
CC(C)Cc1noc(CN2CCN(CCOc3ccc(Cl)cc3)CC2)n1,-5.56%,21.1%,-0.366%,9.07%,5.08%,-3.83%,14.7%,32.7%,5.39%,19.5%,-8.42%
CC(C)c1nccn1CCCNC(=O)c1ccc(N(C)C)nc1,-2.99%,8%,-4.43%,14%,3.21%,13.5%,6.97%,13.7%,1.64%,8.64%,-5.17%
COc1c(C)cnc(CN2CCCCC2Cn2nc(C)nc2C)c1C (configuration not stated),0.617%,17.7%,-1.73%,-6.46%,2.55%,5.32%,14.8%,4.74%,14.3%,26.6%,-9.69%
Cc1nc(CN2CCC3(CCN(c4ncc(F)cn4)C3)C2=O)cs1 (configuration not stated),1.42%,15.6%,4.16%,-14.7%,-3.25%,9.68%,21.4%,6.2%,6.35%,11.5%,-9.48%
NC(=O)c1cc(C2CCCN(C(=O)CCc3cscn3)C2)n[nH]1 (configuration not stated),-1.95%,0%,9.04%,3.83%,1.69%,-0.356%,1.86%,8.48%,2.91%,2.44%,-5.18%
Cc1ccc2c(n1)N(C)CCN(C(=O)NC1CC1)C2,-5.82%,-2.67%,117%,-1.66%,-7.53%,-57.2%,4.96%,18.6%,-3.12%,5%,-9.39%
Cc1ncsc1C(=O)N(C)Cc1cccc(Cl)c1,0.989%,18.4%,-2.9%,-2.59%,2.44%,-2.3%,20.6%,7.48%,5.39%,19.5%,-10.9%
COc1cc(C(=O)N2CCC(c3n[nH]c(C4CC4)n3)CC2)ccc1C,-4.66%,-1.27%,6.11%,-3.19%,-1.33%,2.37%,-0.686%,8.43%,1.04%,-2.53%,-30.5%
COc1c(C2CCCN2Cc2cc(C)no2)c(C)nn1C (configuration not stated),-1.92%,8.11%,-4.61%,-2.24%,-5.11%,3.88%,11.3%,15.9%,4.95%,11%,-0.457%
O=C(COCC1CC1)N1CCCC(n2cccn2)C1 (configuration not stated),-2.32%,13.9%,1.73%,-2.9%,-2.36%,2.8%,13.4%,-5.32%,-1.04%,-7.59%,-22.9%
COCc1ncn2c1CN(C(=O)C1CC=CC1)CC2,-10.3%,2.7%,-2.21%,-3.27%,-2.64%,-1.74%,3.69%,2.37%,6.45%,11.1%,0.611%
CCOc1ccc(Cl)c(C(=O)N2CCN(c3cnccn3)CC2)n1,-4.82%,23.4%,-2.68%,6.96%,8.43%,1.42%,15.5%,17.5%,10.7%,24.4%,-12.4%
CCN(CC)C(=O)c1nnn(-c2ccc(C)cc2)c1C1CC1,-2.41%,13.5%,-1.1%,9.18%,6.04%,1.29%,-1.62%,6.05%,0%,18.3%,-3.92%
CC(C)CN(C)c1ccc(C(=O)N2CCCC2c2cnn(C)c2)cn1 (configuration not stated),-0.585%,5.26%,-6.48%,-6.28%,3.46%,1.44%,8.71%,11.2%,7.39%,23.5%,-10.4%
Cc1cnn(C2CCCN(C(=O)c3ccn(C)c(=O)c3)C2)c1 (configuration not stated),-0.722%,7.79%,-5.73%,-4%,1.08%,5.68%,-3.15%,20.6%,3.81%,11.8%,-14.6%
Cc1cc(C(=O)N2Cc3ccccc3OC3(CCOCC3)C2)nc(N)n1,-5.65%,17.6%,1.22%,-2.77%,0%,-4.87%,22.9%,0.0795%,2.15%,14.3%,-24%
CC(C)c1ncc(CN2C[C@@H](CN3CCC(CO)CC3)[C@@H](CO)C2)cn1,-3.44%,8%,-6.42%,4.65%,3.02%,1.56%,19.7%,10.9%,3.83%,11.1%,-4.15%
CCc1nc(CN(C)CC2CCN(CCO)CC2)no1,0.69%,2.7%,-8.99%,9.52%,6.56%,10%,-1.55%,-14.8%,2.65%,9.76%,-0.692%
COCc1ccccc1CNCc1c(C)nn(C)c1N(C)C,-5.19%,10.8%,-41.2%,6.46%,-0.849%,0%,-5.04%,-1.56%,9.36%,6.17%,-5.6%
COCCC1COC2(CCN(C(=O)c3ccco3)CC2)C1 (configuration not stated),-2.43%,13.3%,5.93%,0.194%,-0.787%,3.5%,0.264%,0.48%,8.51%,16.7%,-2.69%
O=C(c1nc(=O)[nH][nH]1)N1CCCC(c2cc(C(F)(F)F)[nH]n2)C1 (configuration not stated),-9.02%,-8.11%,-7.65%,26.3%,11.2%,2.77%,10.8%,15.2%,5.94%,13.4%,-7.89%
Cc1ccc(CN2Cc3c(C(=O)N(C)C)nn(C)c3C2)s1,-0.916%,-19.2%,-24.4%,6.15%,6.75%,-1.2%,7.79%,-12.5%,3.12%,11.1%,-3.35%
